Here are results for seven compounds from PubChem BioAssay (Tox21).

Values without a mark were called inactive. Inconclusive results are not listed. Activity calls are given as the source filed them. Unless noted, calls follow the shape of the full dose curve.

Assay [1] in a line: Nuclear factor erythroid 2-related factor 2/antioxidant responsive element (Nrf2/ARE) small molecule agonists: luciferase reporter gene qHTS assay in human keratinocytes (AID 1919969). Also: nearly all actives have a fitted effect of over 35% in size. Also: potency is read from the fitted curve at half-maximal effect.
The target in assay [2] is Gonadotropin-releasing hormone receptor (Homo sapiens) (UniProt P30968). In words: Human gonadotropin-releasing hormone receptor (GnRHR) small molecule agonists, calcium flux assay in GnRHR-HEK293 cells (AID 1920063). Also: nearly all actives have a fitted effect of over 35% in size. Put shortly:
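We seeded human GnRHR-expressing HEK293 cells for 18 hours, loaded them with calcium dye for an hour at 37 C, added test compounds, and recorded fluorescence intensity kinetically for three minutes.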

The target in assay [3] is KiSS-1 receptor (Homo sapiens) (UniProt Q969F8). In words: Human kisspeptin (KISS1R) small molecule agonists, calcium flux assay in KISS1R-HEK293 cells (AID 1920064; active = well fitted activation curve with a large enough effect in the repeat runs). Put shortly:
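Kinetic calcium assay, 1 s sampling over 3 min at Ex/Em 480/540, in HEK293 cells engineered with human KISS1R; compounds delivered in DMSO after 1 h dye loading.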

Assay [4] is described as follows: G protein-coupled receptor (GPCR) small molecule agonists, calcium flux assay: HEK293 wild type cell line counter screen (AID 1920065). The gist of the method: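 Calcium-sensitive dye, loaded 1 h at 37 C into cells cultured 18 h, reports compound-evoked calcium release as fluorescence (Ex/Em 480/540), measured over 3 min. Agonist mode; 15-point titrations, triplicate.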

Assay [5] is described as follows: p53 small molecule agonists, cell-based qHTS assay with human liver microsomes (AID 1963577). The gist of the method:
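Compounds act here after metabolic activation: human liver microsomes and NADPH, both at 0.5 mg/mL final, were co-added to p53RE-bla cells. Incubation ran 16 h at 37 C, followed by LiveBLAzer detection.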

A short description of assay [6]: p53 small molecule agonists, cell-based qHTS assay with rat liver microsomes (AID 1963578). The gist of the method:
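Read-out is beta-lactamase reporter fluorescence (LiveBLAzer, 2 h, room temperature, dark) in p53RE-bla cells treated 16 h at 37 C with compound, rat liver microsomes and NADPH, both 0.5 mg/mL final.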

Assay [7] in a line: p53 small molecule agonists, cell-based qHTS assay with human liver microsomes: qHTS cell viability counter screen (AID 1963579). Also: nearly all actives have a fitted effect of over 45% in size. Put shortly:
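Cells carrying the p53 response-element beta-lactamase reporter are treated for 16 h at 37 C with test compounds in the presence of human liver microsomes and NADPH (both 0.5 mg/mL final); ATP-based CellTiter-Glo luminescence then reports viability.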

Assay [8] is described as follows: p53 small molecule agonists, cell-based qHTS assay with rat liver microsomes: qHTS cell viability counter screen (AID 1963580). Also: nearly all actives have a fitted effect of over 45% in size. The gist of the method: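 p53RE-bla HCT-116 cells (4,000/well) rested 5 h at 37 C, then given Tox21 compounds in DMSO with rat liver microsomes (0.5 mg/mL final) plus NADPH (0.5 mg/mL final) for 16 h at 37 C. Viability read by CellTiter-Glo luminescence after 30 min at room temperature.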

Assay [9] can be described thus: p53 small molecule agonists, cell-based qHTS assay: qHTS cell viability counter screen (AID 1963581). Also: nearly all actives have a fitted effect of over 45% in size. Also: potency is read from the fitted curve at half-maximal effect. The gist of the method: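 Following 5 h attachment, HCT-116 p53RE-bla cells took up compound for 16 h at 37 C; the reporter was read with B/G FRET substrate (2 h RT), and viability then via CellTiter-Glo ATP luminescence.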
A short description of assay [10]: p53 small molecule agonists, cell-based qHTS assay (AID 1963582; active = well fitted activation curve with a large enough effect in the signal ratio in the repeat runs, not every such curve was filed as active; the % refers to the signal ratio). Put shortly:
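In this cell-based concentration-response screen, a p53 response element drives beta-lactamase; cells received DMSO-borne compounds after 5 h culture and were incubated a further 16 h before FRET substrate development.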

For assay [11], the target named is 5-hydroxytryptamine receptor 2A (Homo sapiens) (UniProt P28223). Put plainly: 5-hydroxytryptamine receptor 2A (HTR2A) small molecule antagonists, cell-based qHTS assay (AID 1963586). Also: nearly all actives have a fitted effect of over 45% in size. Put shortly:
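Antagonist-mode intracellular calcium assay: DOI (4 nM) added after 5 min compound pre-incubation at room temperature to dye-loaded HTR2A-CHO cells. Fluorescence followed for 3 min, sampled every second.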

The target is the same in assay [12]. Put plainly: 5-hydroxytryptamine receptor 2A (HTR2A) small molecule agonists, cell-based qHTS assay (AID 1963587). Also: nearly all actives have a fitted effect of over 30% in size. Put shortly:
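HTR2A-CHO cells, plated 18 h at 37 C/5% CO2, dye-loaded 1 h at 37 C; compounds in DMSO added by pin tool (agonist mode). Intracellular calcium flux read as kinetic fluorescence on FDSS over 2 min at 1 s intervals.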

Assay [13] addresses Muscarinic acetylcholine receptor M1 (Homo sapiens) (UniProt P11229). In words: Cholinergic receptor muscarinic 1 (CHRM1) small molecule antagonists, cell-based qHTS assay (AID 1963588). Also: nearly all actives have a fitted effect of over 40% in size. The gist of the method: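 CHRM1-CHO calcium-flux assay, antagonist mode. Cells were seeded 18 h, dye-loaded 1 h at 37 C and given compound for 5 min at RT, then acetylcholine was added at 50nM. FDSS fluorescence was read 3 min; 15 concentrations, three runs.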

For assay [14] the target is unchanged. Put plainly: Cholinergic receptor muscarinic 1 (CHRM1) small molecule agonists, cell-based qHTS assay (AID 1963589). Also: nearly all actives have a fitted effect of over 35% in size. The gist of the method: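 Measures agonist-induced intracellular calcium rise. Stable human CHRM1 CHO line, 1 h dye load at 37 C, compounds from DMSO, kinetic fluorescence read.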
The nature of assay [15]: cAMP Responsive Elements (CRE) small molecule antagonists, cell-based qHTS assay (AID 1963591; active = well fitted inhibition curve with a large enough effect in the signal ratio in the repeat runs, not every such curve was filed as active; the % refers to the signal ratio). The gist of the method:
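HEK293T cells carrying a CRE-driven beta-lactamase reporter receive compound and NKH477 (0.25 uM final) for 3 h. Fluorescence from LiveBLAzer B/G FRET substrate is read after 2 h at room temperature.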

Assay [16] concerns the target Beta-2 adrenergic receptor (Homo sapiens) (UniProt P07550). Put plainly: Adrenergic beta2 receptor (ADRB2) small molecule antagonists, cell-based qHTS assay (AID 1963592). Also: series mostly up to about 92 µM; nearly all actives have a fitted effect of over 50% in size. Put shortly: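 Cells (CHO, stable ADRB2 overexpression) incubated 18-20hr at 37C; compounds added from DMSO; agonist mix (1nM isoproterenol, 100uM IBMX, 25uM Ro-20-1724) added; 0.5hr RT; d2-cAMP and anti-cAMP-cryptate added; 1hr RT; 665/615 nm read.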

Assay [17] deals with D(2) dopamine receptor (Homo sapiens) (UniProt P14416). Put plainly: Dopamine D2 receptor (DRD2) small molecule agonists, cell-based qHTS assay (AID 1963594). Also: nearly all actives have a fitted effect of over 35% in size. Put shortly: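 HEK293 cells stably expressing DRD2 were cultured 24 h at 37 C, then given Ro20-1724 (0.1 mM final) and compounds for 10 min at room temperature. NKH477 (200nM) was then added for 30 min. cAMP was read by HTRF.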

Assay [18] has the same target. In words: Dopamine D2 receptor (DRD2) small molecule antagonists, cell-based qHTS assay (AID 1963595; active = well fitted inhibition curve with a large enough effect in the signal ratio in the repeat runs, with a control signal flat; the % refers to the signal ratio). The gist of the method:
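In this cell-based antagonist screen, compounds act for 10 min at room temperature before a 30 min challenge with 12 nM quinpirole and 200 nM NKH477. cAMP is quantified by HTRF competition in DRD2-HEK293 cells containing 0.1 mM Ro20-1724.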

Assay [19] in a line: cAMP Responsive Elements (CRE) small molecule agonists, cell-based qHTS assay (AID 1963590). Put shortly:
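A CRE-responsive beta-lactamase reporter in HEK 293T cells was used. Treatment ran 3 h at 37 C; detection used LiveBLAzer B/G FRET substrate for 2 h at room temperature.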

Chain of KiSS-1 receptor (Homo sapiens) (Q969F8 whole entry, looked up): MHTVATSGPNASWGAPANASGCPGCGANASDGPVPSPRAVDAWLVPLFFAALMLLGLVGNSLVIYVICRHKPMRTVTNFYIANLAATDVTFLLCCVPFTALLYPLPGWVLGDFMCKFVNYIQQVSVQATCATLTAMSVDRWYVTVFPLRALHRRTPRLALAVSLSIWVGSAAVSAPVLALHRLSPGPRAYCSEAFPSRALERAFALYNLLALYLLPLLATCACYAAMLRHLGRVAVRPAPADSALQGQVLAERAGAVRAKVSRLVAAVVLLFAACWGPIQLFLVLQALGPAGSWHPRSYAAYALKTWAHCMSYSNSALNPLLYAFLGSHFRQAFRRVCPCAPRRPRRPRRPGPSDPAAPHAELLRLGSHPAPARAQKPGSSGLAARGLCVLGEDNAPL
Chain of Gonadotropin-releasing hormone receptor (Homo sapiens) (P30968 whole entry, looked up): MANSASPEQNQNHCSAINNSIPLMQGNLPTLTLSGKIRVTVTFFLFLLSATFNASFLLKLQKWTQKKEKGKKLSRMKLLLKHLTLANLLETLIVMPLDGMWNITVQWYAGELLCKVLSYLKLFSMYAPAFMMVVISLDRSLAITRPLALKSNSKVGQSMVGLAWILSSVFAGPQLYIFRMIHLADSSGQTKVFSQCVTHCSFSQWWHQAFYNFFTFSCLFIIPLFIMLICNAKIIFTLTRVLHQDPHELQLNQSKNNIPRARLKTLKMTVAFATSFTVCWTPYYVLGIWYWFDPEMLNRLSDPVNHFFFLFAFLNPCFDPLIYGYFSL
Chain of Beta-2 adrenergic receptor (Homo sapiens) (P07550 whole entry, looked up): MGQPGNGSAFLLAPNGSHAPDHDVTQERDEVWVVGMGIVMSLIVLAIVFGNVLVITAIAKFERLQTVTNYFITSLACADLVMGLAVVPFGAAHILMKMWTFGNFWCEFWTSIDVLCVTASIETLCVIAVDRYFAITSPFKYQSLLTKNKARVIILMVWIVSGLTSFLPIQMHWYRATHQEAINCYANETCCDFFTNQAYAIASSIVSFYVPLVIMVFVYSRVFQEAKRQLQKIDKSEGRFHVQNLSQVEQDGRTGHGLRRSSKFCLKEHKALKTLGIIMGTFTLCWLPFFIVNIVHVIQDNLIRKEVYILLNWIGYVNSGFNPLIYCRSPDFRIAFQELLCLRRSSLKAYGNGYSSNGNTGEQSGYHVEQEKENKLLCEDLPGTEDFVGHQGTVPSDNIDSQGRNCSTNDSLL
Chain of D(2) dopamine receptor (Homo sapiens) (P14416 whole entry, looked up): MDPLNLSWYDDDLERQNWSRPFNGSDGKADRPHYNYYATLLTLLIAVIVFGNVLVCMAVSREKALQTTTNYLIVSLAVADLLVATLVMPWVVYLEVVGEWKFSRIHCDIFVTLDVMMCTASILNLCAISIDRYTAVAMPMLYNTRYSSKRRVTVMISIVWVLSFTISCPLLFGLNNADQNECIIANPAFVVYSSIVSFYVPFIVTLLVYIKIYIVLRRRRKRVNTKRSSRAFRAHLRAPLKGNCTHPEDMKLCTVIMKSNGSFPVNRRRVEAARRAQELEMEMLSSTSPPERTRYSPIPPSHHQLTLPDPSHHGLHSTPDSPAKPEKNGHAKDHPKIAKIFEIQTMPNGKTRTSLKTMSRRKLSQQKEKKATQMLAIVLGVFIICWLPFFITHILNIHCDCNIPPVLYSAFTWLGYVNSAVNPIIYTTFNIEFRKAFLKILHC
Chain of 5-hydroxytryptamine receptor 2A (Homo sapiens) (P28223 whole entry, looked up): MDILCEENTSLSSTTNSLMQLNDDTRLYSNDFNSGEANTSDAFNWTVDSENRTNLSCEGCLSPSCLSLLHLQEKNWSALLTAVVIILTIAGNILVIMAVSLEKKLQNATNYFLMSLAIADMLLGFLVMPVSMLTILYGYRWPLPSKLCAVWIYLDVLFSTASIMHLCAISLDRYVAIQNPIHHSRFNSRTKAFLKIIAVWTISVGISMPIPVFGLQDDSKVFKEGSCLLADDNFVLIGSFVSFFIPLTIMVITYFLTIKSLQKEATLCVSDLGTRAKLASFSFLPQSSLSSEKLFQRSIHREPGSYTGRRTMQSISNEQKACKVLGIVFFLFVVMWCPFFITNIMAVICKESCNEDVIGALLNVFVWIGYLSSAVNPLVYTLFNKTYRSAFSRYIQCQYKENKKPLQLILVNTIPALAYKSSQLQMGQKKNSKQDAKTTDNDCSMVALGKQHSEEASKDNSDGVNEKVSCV
Chain of Muscarinic acetylcholine receptor M1 (Homo sapiens) (P11229 whole entry, looked up): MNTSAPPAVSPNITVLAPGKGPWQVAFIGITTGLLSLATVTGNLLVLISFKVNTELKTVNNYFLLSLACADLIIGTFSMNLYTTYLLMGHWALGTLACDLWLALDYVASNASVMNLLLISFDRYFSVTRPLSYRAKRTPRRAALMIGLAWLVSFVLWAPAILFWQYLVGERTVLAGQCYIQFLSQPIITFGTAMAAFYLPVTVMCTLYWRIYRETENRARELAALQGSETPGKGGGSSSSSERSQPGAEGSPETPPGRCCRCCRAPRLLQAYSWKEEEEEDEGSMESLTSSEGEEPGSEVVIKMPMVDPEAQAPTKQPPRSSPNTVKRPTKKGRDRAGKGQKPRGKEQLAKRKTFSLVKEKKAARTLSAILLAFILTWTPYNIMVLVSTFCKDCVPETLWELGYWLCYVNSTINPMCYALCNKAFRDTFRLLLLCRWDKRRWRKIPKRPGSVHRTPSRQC

For `CCN(Cc1c(F)cccc1Cl)c1c([N+](=O)[O-])cc(C(F)(F)F)cc1[N+](=O)[O-]`, the Potency in assay [1] was 15.4 µM (active); in [9] it was 25.7 µM (active). Also, the Potency result in assay [2], in assay [5], in assay [6], in assay [7], in assay [8] and in assay [10] was “inactive” throughout. Moreover, the Potency entry in [11], in assay [12], in assay [13], in assay [14], in assay [15] and in [16] was “inactive” each time. The Potency entry in [17] and in assay [18] was “inactive” each time. Also, the result in [3] and in [4] was inactive.
With `CCCCC(=O)O[C@]1(C(=O)CO)[C@H](C)C[C@H]2[C@@H]3CCC4=CC(=O)C=C[C@]4(C)[C@@]3(F)[C@@H](O)C[C@@]21C`, the Potency entry in assay [1], in assay [2], in assay [5], in [6], in assay [7] and in [8] was “inactive” in each case. Moreover, the Potency result in assay [9], in [10], in [11], in [12], in assay [13] and in assay [14] was “inactive” each time. Further, the Potency entry in assay [19], in assay [16], in [17] and in assay [18] was “inactive” in each case. In addition, the result in assay [3] and in assay [4] was inactive.
In the case of `CC(C)(O)c1ccc(CNC(=O)c2cccnc2Oc2ccc3nonc3c2)cc1`, the Potency entry in assay [1], in [2], in assay [5], in assay [6], in [7] and in assay [8] was “inactive” throughout. The Potency entry in assay [9], in assay [10], in [11], in assay [12], in assay [13] and in assay [14] was “inactive” throughout. Moreover, the Potency entry in assay [16] and in assay [18] was “inactive” each time. The result in assay [3] and in [4] was inactive.
As for `CN(C)CCN(C)CCN(C)C`, the Potency result in assay [1], in assay [2], in assay [5], in assay [6], in assay [7] and in assay [8] was “inactive” in each case. Moreover, the Potency entry in [9], in assay [10], in assay [12], in assay [13], in [14] and in [19] was “inactive” throughout. Besides, the Potency entry in assay [15], in assay [16], in assay [17] and in [18] was “inactive” throughout. For the same compound, the outcome in [3] and in assay [4] was inactive.
Regarding `CC(=O)Nc1ccc(C)c(Cl)c1`, the Potency result in assay [1], in assay [2], in [5], in assay [6], in assay [7] and in assay [8] was “inactive” throughout. In addition, the Potency entry in [9], in assay [10], in assay [12], in [13], in assay [14] and in assay [19] was “inactive” throughout. Further, the Potency entry in assay [15], in assay [16], in assay [17] and in [18] was “inactive” each time. The result in [3] and in assay [4] was inactive.
Regarding `CCC(C)N(C)C(=O)c1cc2ccccc2c(-c2ccccc2Cl)n1` (stereo unspecified), the Potency entry in assay [1], in assay [2], in assay [5], in [6], in assay [7] and in [8] was “inactive” in each case. The Potency entry in assay [9], in assay [10], in assay [11], in [14], in assay [19] and in assay [16] was “inactive” each time. Moreover, the Potency result in assay [17] and in [18] was “inactive” each time. Moreover, the result in [3] and in assay [4] was inactive.
As to `OC(CCN1CCCC1)(c1ccccc1)C1CCCCC1` (stereo unspecified), the Potency result in assay [1], in assay [2], in assay [5], in [6], in assay [7] and in assay [8] was “inactive” in each case. The Potency result in [9], in [10], in assay [11], in assay [13], in [14] and in [19] was “inactive” throughout. Besides, the Potency entry in assay [16], in assay [17] and in assay [18] was “inactive” throughout. The result in assay [3] and in [4] was inactive.
